According to PubChem BioAssay AID1209 (Sanford-Burnham Center for Chemical Genomics, 2008):
Screen size: about 190,000 compounds; about 810 (0.43%) were called active. The sample as a whole holds a higher share of actives than the screen did. Unmarked numbers belong to inactive results. Rule as the data show it: active = inhibition above about 50%; inactive = the rest.

biological target: Mannose-6-phosphate isomerase (Homo sapiens) (UniProt P34949); assay: inhibitors of human PMI, primary screen, biochemical, fluorescence intensity, coupled assay (AID 1209); conditions: purified PMI enzyme, at 20 µM, active compounds read high;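 also: plate controls were DMSO vehicle for no effect and wells lacking substrate for full effect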
Sequence (P34949 whole entry, looked up): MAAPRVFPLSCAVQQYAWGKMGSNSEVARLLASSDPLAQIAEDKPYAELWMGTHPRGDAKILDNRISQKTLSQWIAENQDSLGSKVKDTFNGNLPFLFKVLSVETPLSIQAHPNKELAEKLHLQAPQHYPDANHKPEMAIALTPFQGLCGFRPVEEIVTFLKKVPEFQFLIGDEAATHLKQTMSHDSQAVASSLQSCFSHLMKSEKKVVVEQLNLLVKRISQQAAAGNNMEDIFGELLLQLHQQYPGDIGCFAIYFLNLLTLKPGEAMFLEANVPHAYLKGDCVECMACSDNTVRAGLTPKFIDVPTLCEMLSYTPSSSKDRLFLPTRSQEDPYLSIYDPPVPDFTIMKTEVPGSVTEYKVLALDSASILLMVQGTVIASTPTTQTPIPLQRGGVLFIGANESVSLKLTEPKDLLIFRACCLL

Compound	inhibition
COCCn1c(=O)[nH]c2cc(C(=O)NCCc3ccc(S(N)(=O)=O)cc3)ccc2c1=O	-4.1%
CCCNC(=O)c1ccccc1NC(=O)c1ccccc1SC	0.3%
N#Cc1c2ccc(OCC(N)=O)cc2n2ccccc12	65.3% (active)
Oc1c(Cl)cc(Cl)c2c1NCCC2	61.2% (active)
COC(=O)c1c(-c2ccc(C)cc2)csc1NC(=O)C1CC=CCC1C(=O)O (stereo not drawn)	7.7%
Cc1ccc2c(c1)n([O-])c1c([n+]2=O)CCCC1	17.7%
COc1c(Cl)cc(Cl)cc1C(=O)Nc1ccc(NC(C)=O)cc1	7.9%
COc1ccc(CC(=O)OCC(=O)NC(=O)NC(C)C)cc1	9%
OCCNCc1cc(Br)ccc1OCc1ccc(Cl)cc1	10.8%
CC(=O)Nc1c(O)c2ccccc2[nH]c1=O	20.2%
CN(Cc1cccnc1)Cc1cn(C)nc1-c1ccc(Oc2ccccc2)cc1	50.7% (active)
O=[N+]([O-])c1cc(-c2ncccn2)cs1	-13.4%
O=C(O)c1cccnc1SC1CC(=O)N(CCc2ccccc2)C1=O (stereo not drawn)	3.4%
C(=C\c1ccccc1)/C=N/Nc1nc(N2CCOCC2)nc(N2CCOCC2)n1	-1.4%
O=[N+]([O-])c1cccc(-c2cn(-c3ccccc3)c(=S)[nH]2)c1	-9.5%
O=C(COc1ccccc1[N+](=O)[O-])N/N=C/c1ccc(O)c([N+](=O)[O-])c1	-10.2%
COc1cc(C(=O)OCC(=O)N(C)C)cc(NC(=O)c2ccco2)c1OC	5.7%
CCOC(=O)c1nnc(-c2ccccc2)nc1Oc1ccc(Cl)cc1	2.2%
Cc1cc([N+](=O)[O-])c(C)cc1-c1ccc(/C=N/NC(=O)c2cccnc2)o1	8.6%
CCOC(=O)c1sc(=S)n(-c2ccc(F)c(F)c2)c1N	27%
Cc1ccc(NC(=O)CSc2nnc(C)c(=O)n2N)c(C)c1	76.6% (active)
NS(=O)(=O)c1ccc(CNC(=S)NCc2ccc(Cl)cc2)cc1	6.3%
O=C(CC1CCCCC1)OCn1nnc2ccccc2c1=O	-0.7%
CCOC(=O)c1c(-c2ccc(C)cc2)csc1/N=C/N(C)C	12.2%
CCc1ccc(CN(C)C(=O)c2cc(COc3c(F)cccc3F)on2)cc1	18.2%

Compound	inhibition
COc1ccccc1OCC(=O)NNC(=O)c1c(-c2ccccc2Cl)noc1C	-14.6%
C=CCn1c(SCC(=O)N2N=C(c3ccco3)CC2c2ccco2)nnc1-c1ccncc1 (stereo not drawn)	57.4% (active)
C#CCNc1cc(-c2ccccc2)nc2ncnn12	-2.5%
Cc1cccc(C(C)C)c1NC(=O)COC(=O)Cc1ccsc1	9%
Cc1cc(NC(=S)N(CCCN2CCN(C)CC2)Cc2ccco2)ccc1Cl	3.6%
CC(C)c1ccc(/C=N/Nc2cc(N3CCOCC3)nc(N3CCOCC3)n2)cc1	77% (active)
Cc1ccc(/C=C(/C#N)C(=O)NC(=O)Oc2ccccc2)cc1	4.9%
CC1CCCN(C(=S)SCC(=O)c2cc(Br)cc(Br)c2O)C1 (stereo not drawn)	66.4% (active)
Cc1sc(NC(=O)C2CCCCC2C(=O)O)c(C(N)=O)c1C (stereo not drawn)	-5.3%
Cc1ccc2cc(C(c3nnnn3C3CCCC3)N3CCOCC3)c(=O)[nH]c2c1C (stereo not drawn)	-2.5%
COc1cc(/C=C2\SC(=Nc3ccccc3)N(CCc3c[nH]c4ccccc34)C2=O)ccc1OC(C)C(=O)O (stereo not drawn)	8%
COc1cc(C(=S)N2CCCC2)ccc1O	-0.7%
CCOc1c(O)ccc(/C=C2\SC(=S)NC2=O)c1[N+](=O)[O-]	55.7% (active)
COc1cc(C(=O)O/N=C2/C=CC(=O)C(C)=C2C)cc(OC)c1OC	35.6%
O=C1Nc2ccc([N+](=O)[O-])cc2C1=Nc1cccc(CO)c1	56.8% (active)
O=c1c(O)c(-c2ccc(O)cc2O)oc2cc(O)cc(O)c12	-15.2%
O=c1[nH]c(CSc2nnc(COc3ccccc3)n2-c2ccccc2)nc2ccccc12	-3.6%
Cc1nnc(SCC(=O)Nc2ccc3c(c2)OCCO3)n1N	11.3%
CSc1nc(=NC(C)=O)ss1	54.4% (active)
O=C1C(=O)c2c(C(=O)c3ccccc3)coc2-c2ccccc21	73.4% (active)
CC(C)N1C(=O)S/C(=C/c2ccc(Sc3nc4ccccc4[nH]3)o2)C1=O	26.5%
COc1cc(/C=N/Nc2ccc(C(F)(F)F)cn2)ccc1O	7.1%
Cc1cc2c(cc1C)N(C(=O)CSc1nncn1C)C(C)(C)c1ssc(=S)c1-2	10.4%
COc1ccc(C(=O)NC(C)c2ccccc2)cc1Br (stereo not drawn)	3.2%
COc1ccc2nc(C(C)O)[nH]c2c1 (stereo not drawn)	5.1%

Compound	inhibition
COc1ccc(CCNC(=O)CSc2ccc3ccccc3c2)cc1OC	1.7%
COc1ccccc1NS(=O)(=O)c1cc(NC(=O)Nc2ccc(Cl)cc2Cl)ccc1N1CCCCC1	2%
CC(=O)Nc1ccc(NC(=S)Nc2ccc(F)cc2)cc1	3.2%
Cc1ccc(C)n1-c1cccc(S(=O)(=O)N2CCOCC2)c1	-13.2%
Cc1ccc(O)c(CP(=O)(c2ccccc2)c2ccccc2)c1	-4.9%
Fc1ccc(-c2nn3c(C4COc5ccccc5O4)nnc3s2)cc1 (stereo not drawn)	7.6%
Cc1cccc(NCCC(=O)c2ccc([N+](=O)[O-])cc2)c1C	76.2% (active)
C=CCOC(=O)C1=C(C)NC(=S)NC1/C=C/c1ccccc1 (stereo not drawn)	2.3%
COc1ccc(OC)c(-c2c3cc(O)c(=O)cc-3oc3cc(O)c(O)cc23)c1	61.1% (active)
Cc1c(N=Nc2ccc(O)cc2)c(=O)n(-c2ccccc2)n1C	15.5%
O=C(COc1cccnc1[N+](=O)[O-])N1CCN(S(=O)(=O)c2ccccc2)CC1	12.8%
O=C(CSc1nnc(-c2c[nH]c3ccccc23)o1)c1ccc(-c2ccccc2)cc1	9%
Cc1ccccc1NC(=S)NC1CC2CCC(C1)N2Cc1ccco1 (stereo not drawn)	-0.8%
CC1CCCN(CCOc2ccc(Br)cc2)C1 (stereo not drawn)	-8.8%
Cc1cccc(OC(=O)c2cncc(Br)c2)c1	-2.9%
O=C(OCc1nnc(-c2ccccc2)o1)c1cc(F)c(F)cc1Cl	2.5%
CCN(CC)S(=O)(=O)c1cccc(C(=O)N/N=C/c2cc(OC)c(O)c(OC)c2)c1	19.2%
Cc1ccc(S(=O)(=O)/N=C2/C=C(Sc3ncn[nH]3)C(=O)c3ccccc32)c(C)c1	101% (active)
COc1ccccc1/C=N/Nc1cc(N(C)C)nc(N(C)C)n1	60.4% (active)
COc1cccc(CNc2ccc(N3CCC(C)CC3)cc2)c1OC	67.3% (active)
COc1ccccc1NC(=S)N(CCc1nc2cc(C)c(C)cc2[nH]1)Cc1cccnc1	-2%
Cc1cc(C)n2ncnc2n1	5.9%
COc1ccccc1OCC(=O)Nc1ccc(O)cc1C(=O)O	-4%
CC1=CC(=O)C=C(C)C1=NOc1ccccc1[N+](=O)[O-]	25.5%
CN(C)c1ccc(/C=N/Nc2cc(N3CCOCC3)nc(N3CCOCC3)n2)cc1	73.3% (active)

Compound	inhibition
O=C(N/N=C/c1ccc(N2CCOCC2)o1)c1cccc(F)c1	-2.7%
CCOc1ccc(CCNC(=O)c2ccc(N3CCCC3=O)cc2)cc1OCC	1.3%
Fc1ccc(-n2[nH]nnc2=S)cc1N1CCCC1	-13.3%
Cc1ccc2c(c1)CCCN2C(=O)c1ccco1	0.8%
c1ccc(C2=Nn3c(nnc3-c3ccco3)SC2)cc1	75.6% (active)
Cn1c(C(C(=O)NCC2CCCO2)N(CCc2ccccc2)C(=O)Cn2nnc3ccccc32)nc2ccccc21 (stereo not drawn)	2.6%
O=c1[nH]c2ccccc2n2c(-c3ccccc3)nnc12	84.7% (active)
CC(/C=N/NC(=O)CSc1nc(C)cc(C)n1)=C\c1ccccc1	16.1%
COc1cc2c(cc1O)CC[C@@H]1[C@@H]2CC[C@]2(C)[C@@H](O)CC[C@@H]12	1.7%
Nc1ccccc1N=c1ssnc1Cl	61.4% (active)
COc1ccc(/C=C/C(=O)OCC(=O)Nc2c(C)cccc2C)cc1	-7.6%
COc1ccc(C(=O)C2CCCN(C(=O)c3cccs3)C2)cc1F (stereo not drawn)	-2.9%
COc1ccccc1CNC(=O)c1cc2c(s1)CS(=O)(=O)C2	2.6%
O=C(COC(=O)c1cccc(Cl)c1)NCCN1C(=O)CSC1=O	-6%
CN(C)C=Nc1nonc1N	-5.6%
Cc1cccc(-n2c(=S)[nH]c3c(oc4ccccc43)c2=O)c1	-1.9%
O=C(COC(=O)Cc1ccc(Br)cc1)NC1CCCCC1	-3.4%
Cc1cc(O)c2c(c1)C(O)(C1OC(CO)C(O)C(O)C1O)c1cccc(O)c1C2=O (stereo not drawn)	2%
C/C(=N\NC(=O)c1ccccc1)c1ccc(C)c([N+](=O)[O-])c1	12.4%
COc1cccc(CNC(=O)C(c2ccc(Cl)cc2)C(C)C)c1 (stereo not drawn)	10.2%
CCn1c(COc2ccccc2OC)nnc1SCC#N	5.9%
O=C1CCC([N+](=O)[O-])C(c2cccc(Cl)c2Cl)N1 (stereo not drawn)	-4.8%
CCC1(C)Cc2[nH]c(=O)c(C#N)cc2CO1 (stereo not drawn)	2.9%
